# Reference: PubChem BioAssay
# Activity calls are given as the source filed them.
# What was measured:
# [1] = tested on: Plasmodium falciparum Sir2 (PF13_0152, Sir2A); assay: Plasmodium falciparum Sir2A binding compounds – biochemical, small-molecule microarray, 635 nm fluorescence, primary screen (AID 1098); details: fluorescence 635 nm, higher = more signal;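 further: score merges spot fluorescence intensity with its signal-to-noise ratio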
# [2] = probe aDKK1 binding to arrayed compounds – biochemical, biotinylated probe, 635/667 nm fluorescence, primary screen (AID 1099); details: small-molecule microarray, higher = more signal;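 further: score merges 667nm spot fluorescence with signal to noise across triplicate slides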
# [3] = probe aCHRDL2 binding to arrayed compounds – biochemical, biotinylated probe, 635/667 nm fluorescence, primary screen (AID 1100); details: small-molecule microarray, higher = more signal
# [4] = change in splice reporter luminescence, either direction, cell-based, HEK293, spliceosome inhibition project, primary screen (AID 1101); details: HEK293 splicing luciferase reporter, 24 h, higher = more signal, called active from +8 up or from −8 down;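 further: HEK293 cells carrying a splicing-competent luciferase reporter gene; test concentration not given here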
# [5] = molecular target: Fibroblast growth factor 10 (Homo sapiens) (UniProt O15520); assay: compounds binding fibroblast growth factor 10 – biochemical, small-molecule microarray, 635 nm fluorescence, primary screen (AID 1102); details: FGF10 binding, fluorescence 635 nm, higher = more signal
# [6] = tested on: glycogen synthase kinase-3 (GSK3A per assay name; protocol says GSK3B); assay: compounds binding glycogen synthase kinase-3 – biochemical, small-molecule microarray, 635 nm fluorescence, GSK3A, primary screen (AID 1103); details: fluorescence 635 nm, higher = more signal; further: the record names both GSK3A and GSK3B
# [7] = molecular target: Epidermal growth factor receptor (Homo sapiens) (UniProt P00533); assay: compounds binding epidermal growth factor receptor – biochemical, small-molecule microarray, 635 nm fluorescence, primary screen (AID 1104); details: EGFR binding, higher = more signal;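 further: score merges 667 nm emission intensity with spot signal to noise over triplicate slides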
# [8] = molecular target: Follistatin-related protein 3 (Homo sapiens) (UniProt O95633); assay: compounds binding follistatin-related protein 3 – biochemical, small-molecule microarray, 635 nm fluorescence, primary screen (AID 1105); details: FSTL3 binding, higher = more signal;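 further: score merges emission near 667 nm and signal to noise per printed spot across three slides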
# [9] = molecular target: Dickkopf-related protein 1 (Homo sapiens) (UniProt O94907); assay: small molecules binding DKK1 protein – biochemical, small-molecule microarray, 635 nm fluorescence scan, primary screen (AID 1106); details: higher = more signal;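 further: score merges emission near 667 nm with signal to noise over three replicate slides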
# [10] = tested on: Inhibin beta A chain (activin A); assay: small molecules binding activin A – biochemical, small-molecule microarray, 635 nm fluorescence scan, primary screen (AID 1107); details: INHBA, higher = more signal;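 further: mouse activin A protein probed at 4.33 µg/mL on printed slides; score merges bound-protein fluorescence near 667 nm with spot signal-to-noise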
# [11] = tested on: Human papillomavirus type 1a protein E7 (residues 44-93); assay: small molecules binding HPV E7 44-93 – biochemical, small-molecule microarray, residues 44-93, 635 nm fluorescence, primary screen (AID 1108); details: fluorescence 635 nm, higher = more signal;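 further: E7 fragment applied at 1 µg/mL in TBST for 1 h at 4 C; score combines spot fluorescence with its signal to noise ratio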
# [12] = hepatitis C replication reporter changes, two-sided – Huh7 cells, luciferase reporter, HCV replication inhibitor project, primary screen (AID 1109); details: Huh7 HCV replicon luciferase reporter, 48 h; higher = more signal;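 further: huh7 hepatoma cells harbouring a luciferase neomycin HCV replicon reporter; luciferase luminescence as measure of HCV replicon replication; test concentration not given here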
# [13] = molecular target: Left-right determination factor 2 (Homo sapiens) (UniProt O00292); assay: small molecules binding LEFTY2 protein – biochemical, small-molecule microarray, 635 nm fluorescence scan, primary screen (AID 1110); details: higher = more signal
# [14] = molecular target: Calmodulin-1 (Homo sapiens) (UniProt P0DP23); assay: small molecules binding calmodulin-1 with EGTA – biochemical, small-molecule microarray, Cy5-labelled CALM1, profiling panel (AID 1111); details: Cy5-CALM1 binding fluorescence, higher = more signal;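 further: labelled calmodulin applied in Tris saline Tween buffer holding calcium plus EGTA and DTT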
# [15] = molecular target: Calmodulin-1 (Homo sapiens) (UniProt P0DP23); assay: small molecules binding Ca-loaded calmodulin-1 – biochemical, small-molecule microarray, Cy5-labelled CALM1, plus calcium, artefact control for SMM control-protein annotation, profiling panel (AID 1112); details: Cy5-CALM1 binding fluorescence, higher = more signal;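 further: score merges spot fluorescence with signal to noise from triplicate slides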
# [16] = probe aWnt5a binding to arrayed compounds – biochemical, biotinylated probe, 635/667 nm fluorescence, primary screen (AID 1113); details: small-molecule microarray, higher = more signal;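 further: score merges 667 nm fluorescence intensity with signal-to-noise per printed feature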
# [17] = probe aShh binding to arrayed compounds – biochemical, biotinylated probe, 635/667 nm fluorescence, primary screen (AID 1114); details: small-molecule microarray, higher = more signal;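 further: probe is biotin-labelled aShh protein from a stem cell growth factor screen; measures binding of labelled protein to compounds printed on the slide; score merges feature fluorescence at 667 nm with signal-to-noise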
# [18] = probe aNog binding to arrayed compounds – biochemical, biotinylated probe, 635/667 nm fluorescence, primary screen (AID 1115); details: small-molecule microarray, higher = more signal;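 further: probe is biotinylated aNog protein used at 0.15 µg/mL for 1 h at 4 C; z-score combines 667 nm fluorescence of each spot with its signal to noise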
# [19] = molecular target: Torsin-1A-interacting protein 1 (Homo sapiens) (UniProt Q5JTV8); assay: compound microarray binding of lysate hLAP1 – cell lysate, small-molecule microarray, COS7 lysate, 635/667 nm fluorescence, primary screen (AID 1116); details: 635 nm fluorescence, higher = more signal
# [20] = molecular target: Alpha-bungarotoxin (Bungarus multicinctus) (UniProt P60615); assay: compounds binding labelled alpha-BTX control protein – biochemical, small-molecule microarray, Alexa647 label, 635/667 nm fluorescence, artefact control for SMM control protein annotation, profiling panel (AID 1117); details: alpha-BTX-A647 binding fluorescence, higher = more signal
# Sequence of Alpha-bungarotoxin (Bungarus multicinctus) (P60615 whole entry, looked up): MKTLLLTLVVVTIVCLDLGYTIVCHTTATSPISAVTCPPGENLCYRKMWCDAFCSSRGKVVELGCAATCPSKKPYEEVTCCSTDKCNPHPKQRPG
# Sequence of Dickkopf-related protein 1 (Homo sapiens) (O94907 whole entry, looked up): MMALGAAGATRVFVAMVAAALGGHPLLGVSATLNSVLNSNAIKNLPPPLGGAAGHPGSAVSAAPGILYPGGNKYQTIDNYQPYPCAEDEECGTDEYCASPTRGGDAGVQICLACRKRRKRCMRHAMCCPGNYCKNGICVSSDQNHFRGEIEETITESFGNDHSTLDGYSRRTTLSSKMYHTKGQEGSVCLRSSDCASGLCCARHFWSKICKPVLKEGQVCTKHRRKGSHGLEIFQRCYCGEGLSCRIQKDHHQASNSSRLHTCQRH
# Sequence of Torsin-1A-interacting protein 1 (Homo sapiens) (Q5JTV8 whole entry, looked up): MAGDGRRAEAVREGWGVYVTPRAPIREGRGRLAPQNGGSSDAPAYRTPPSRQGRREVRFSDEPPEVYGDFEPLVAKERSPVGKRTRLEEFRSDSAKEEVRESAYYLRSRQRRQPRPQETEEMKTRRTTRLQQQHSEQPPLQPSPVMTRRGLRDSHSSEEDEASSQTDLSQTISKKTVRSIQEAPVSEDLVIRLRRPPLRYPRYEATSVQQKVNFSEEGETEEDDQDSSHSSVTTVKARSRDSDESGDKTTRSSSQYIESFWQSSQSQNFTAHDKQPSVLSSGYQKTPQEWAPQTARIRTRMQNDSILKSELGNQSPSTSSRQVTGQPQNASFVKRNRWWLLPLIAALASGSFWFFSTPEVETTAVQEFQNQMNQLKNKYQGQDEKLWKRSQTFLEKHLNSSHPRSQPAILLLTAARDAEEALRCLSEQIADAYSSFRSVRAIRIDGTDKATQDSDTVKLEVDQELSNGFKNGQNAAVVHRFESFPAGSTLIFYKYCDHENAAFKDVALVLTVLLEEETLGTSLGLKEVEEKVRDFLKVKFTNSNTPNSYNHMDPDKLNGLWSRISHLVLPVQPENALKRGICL
# Sequence of Follistatin-related protein 3 (Homo sapiens) (O95633 whole entry, looked up): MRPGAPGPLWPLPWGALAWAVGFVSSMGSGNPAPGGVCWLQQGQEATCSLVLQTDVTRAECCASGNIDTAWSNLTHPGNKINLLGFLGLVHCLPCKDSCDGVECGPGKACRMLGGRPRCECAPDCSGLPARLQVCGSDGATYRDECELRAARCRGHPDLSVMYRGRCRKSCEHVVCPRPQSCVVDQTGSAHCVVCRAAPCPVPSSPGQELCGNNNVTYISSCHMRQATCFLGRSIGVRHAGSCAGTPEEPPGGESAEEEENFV
# Sequence of Left-right determination factor 2 (Homo sapiens) (O00292 whole entry, looked up): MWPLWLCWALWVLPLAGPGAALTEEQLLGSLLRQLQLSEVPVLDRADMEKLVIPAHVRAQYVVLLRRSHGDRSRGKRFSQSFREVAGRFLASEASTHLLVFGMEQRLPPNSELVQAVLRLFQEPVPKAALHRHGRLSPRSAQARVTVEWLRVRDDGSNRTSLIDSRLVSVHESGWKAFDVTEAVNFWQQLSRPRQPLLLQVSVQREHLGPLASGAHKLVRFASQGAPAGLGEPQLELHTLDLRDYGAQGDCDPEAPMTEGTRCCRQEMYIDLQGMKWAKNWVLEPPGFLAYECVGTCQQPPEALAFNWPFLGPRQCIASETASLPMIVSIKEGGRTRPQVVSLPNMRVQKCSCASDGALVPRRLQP
# Sequence of Fibroblast growth factor 10 (Homo sapiens) (O15520 whole entry, looked up): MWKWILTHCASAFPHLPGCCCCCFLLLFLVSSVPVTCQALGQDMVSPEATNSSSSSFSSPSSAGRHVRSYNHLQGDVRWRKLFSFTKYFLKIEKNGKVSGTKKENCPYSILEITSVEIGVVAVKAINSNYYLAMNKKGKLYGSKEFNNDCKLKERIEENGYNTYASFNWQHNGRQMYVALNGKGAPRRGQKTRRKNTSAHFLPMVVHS
# Sequence of Epidermal growth factor receptor (Homo sapiens) (P00533 whole entry, looked up): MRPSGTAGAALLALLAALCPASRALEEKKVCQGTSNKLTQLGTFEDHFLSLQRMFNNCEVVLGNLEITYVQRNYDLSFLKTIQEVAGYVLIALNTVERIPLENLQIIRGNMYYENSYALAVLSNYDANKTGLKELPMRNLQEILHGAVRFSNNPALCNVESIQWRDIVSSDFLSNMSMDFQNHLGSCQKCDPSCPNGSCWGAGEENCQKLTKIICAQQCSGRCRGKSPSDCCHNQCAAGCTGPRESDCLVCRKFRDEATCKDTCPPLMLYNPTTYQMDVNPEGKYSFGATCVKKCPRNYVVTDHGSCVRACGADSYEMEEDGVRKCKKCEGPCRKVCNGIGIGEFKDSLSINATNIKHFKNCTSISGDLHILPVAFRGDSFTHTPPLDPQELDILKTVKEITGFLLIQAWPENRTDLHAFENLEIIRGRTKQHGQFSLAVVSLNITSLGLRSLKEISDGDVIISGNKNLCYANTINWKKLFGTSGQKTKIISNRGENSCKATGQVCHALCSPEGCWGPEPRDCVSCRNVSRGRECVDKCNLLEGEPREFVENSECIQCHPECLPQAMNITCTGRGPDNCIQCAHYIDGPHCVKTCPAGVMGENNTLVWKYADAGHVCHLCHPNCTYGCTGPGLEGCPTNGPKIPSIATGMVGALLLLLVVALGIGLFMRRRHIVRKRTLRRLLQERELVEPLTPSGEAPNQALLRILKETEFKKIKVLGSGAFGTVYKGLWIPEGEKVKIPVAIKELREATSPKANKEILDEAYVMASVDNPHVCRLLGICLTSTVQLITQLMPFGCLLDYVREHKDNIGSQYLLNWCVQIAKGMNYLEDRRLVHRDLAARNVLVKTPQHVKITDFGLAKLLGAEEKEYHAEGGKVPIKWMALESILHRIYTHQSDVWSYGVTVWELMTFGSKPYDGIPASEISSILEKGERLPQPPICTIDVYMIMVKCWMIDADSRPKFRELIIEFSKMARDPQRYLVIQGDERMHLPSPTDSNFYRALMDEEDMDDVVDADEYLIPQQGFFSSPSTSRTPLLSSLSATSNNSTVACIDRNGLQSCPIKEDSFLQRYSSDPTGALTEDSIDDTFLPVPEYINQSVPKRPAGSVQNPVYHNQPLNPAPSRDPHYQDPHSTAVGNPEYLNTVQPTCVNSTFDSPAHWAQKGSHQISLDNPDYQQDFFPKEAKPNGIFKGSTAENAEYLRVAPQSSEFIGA
Compound,composite z-score [1],composite z-score [2],composite z-score [3],z-score [4],composite z-score [5],composite z-score [6],composite z-score [7],composite z-score [8],composite z-score [9],composite z-score [10],composite z-score [11],z-score [12],composite z-score [13],composite z-score [14],composite z-score [15],composite z-score [16],composite z-score [17],composite z-score [18],composite z-score [19],composite z-score [20]
[N-]=[N+]=NCc1ccccc1C[C@@]1(C(=O)O)N=C(c2ccc(OCCCO)cc2)O[C@@H]1c1ccccc1,1.31,0.884,1.24,-0.618 (inactive),-0.0995,-0.374,-0.906,-0.879,-1.09,0.738,0.566,-0.616,-0.404,2.13,1.36,-0.0799,0.0469,0.767,1.75,1.09
COC(=O)c1c2oc(c1C(=O)OC)C(=O)N[C@@H](C(C)C)Cn1nncc1C1(CCCCC1)NC(=O)N[C@H](CO)CC2,1.54,-0.212,0.0273,-1.44 (inactive),-0.0613,-0.96,-0.193,-0.232,-0.074,0.31,-0.683,0.862,-0.0834,0.401,-0.102,-0.148,0.0899,-0.0207,0.368,1.29
CCCNC(=O)[C@@H]1c2ccccc2C(=O)N(Cc2cc(C(F)(F)F)cc(C(F)(F)F)c2)[C@H]1c1ccc(CO)cc1,1.23,0.829,0.803,-0.443 (inactive),0.238,0.459,-0.112,0.268,-0.196,0.0686,0.35,-0.392,-0.402,0.394,0.544,-0.146,0.188,0.527,0.238,1.22
COC(=O)C(CC#Cc1ccc2c(c1)[C@]1(C(=O)N2)[C@H](C(=O)O)[C@H]2C(=O)O[C@H](c3ccccc3)[C@H](c3ccccc3)N2[C@@H]1c1ccc(OCCO)cc1)C(=O)OC,1.53,0.393,0.799,-1.31 (inactive),1.15,0.987,-0.199,0.0514,-0.611,0.117,0.738,-0.555,0.155,2.16,0.717,-0.0229,0.166,0.78,1.5,3.51
COc1ccc([Si](C)(C)[C@H]2[C@H](CC(=O)N3Cc4ccccc4C[C@H]3CO)O[C@@]3(C(=O)N(Cc4cccc(N5C(=O)COc6ccccc65)c4)c4ccccc43)[C@@H]2C)cc1,1.18,-0.225,-0.261,-1.72 (inactive),0.818,0.52,1.13,1.26,1.12,1.23,0.354,-3.73,0.818,0.191,-0.185,0.0094,0.0637,-0.0118,0.7,1.87
CC(C)(C)OC(=O)CC[C@]1(C(=O)NCc2ccccc2)N=C(c2ccc(OCCCO)cc2)O[C@H]1c1ccccc1N=[N+]=[N-],1.02,1.36,1.35,-2.19 (inactive),1.21,1.29,-0.0113,1,0.496,0.947,-0.385,-0.5,0.478,2.14,0.756,0.17,0.57,1.11,1.63,2.77
C=CCNC(=O)[C@@H]1[C@H]2C(=O)O[C@H](c3ccccc3)[C@H](c3ccccc3)N2[C@H](c2ccc(O)cc2)[C@@]12C(=O)N(C(=O)OCCOC)c1ccc(C#Cc3ccc(OC)cc3)cc12,1.12,0.51,-0.382,-1.16 (inactive),0.793,1.3,0.541,0.62,1.12,-0.071,1.13,-1.77,0.638,1.75,0.185,-0.0368,-0.0011,0.315,1.13,0.579
COc1ccc([Si](C)(C)[C@@H]2[C@@H](CCn3cc(CCO)nn3)O[C@]3(C(=O)N(Cc4ccc(N5C(=O)c6cccc7cccc5c67)cc4)c4ccccc43)[C@H]2C)cc1,0.831,0.134,0.207,-2.39 (inactive),0.266,0.0923,0.248,0.334,0.258,0.581,0.119,-5.16,0.316,1.22,0.863,-0.0459,0.112,-0.284,0.758,1.6
CC(C)C(CO)N1C(=O)[C@@H]2[C@H]3C(=O)OCC=C[C@H]3OC23C=CCN(Cc2ccccc2)C(=O)[C@@H]13 (stereo not given in full),-0.734,-0.26,0.0297,-0.346 (inactive),-0.367,-0.882,-1.12,-0.718,-0.149,0.859,-1.25,-0.498,-0.275,-0.886,-0.783,-0.256,0.0141,0.0342,-0.207,-1.44
CC(C)C(=C=CC[C@H](O)c1ccc(OCCO)cc1)C[C@H](O)COCc1ccccc1,1.12,-0.0067,-0.226,-0.642 (inactive),0.498,0.653,-0.445,0.421,0.141,1.42,0.162,-1.87,-0.022,0.59,-0.627,-0.0403,0.0469,0.217,0.833,1.07
CCN(CC)c1ccc(N2CC=CC34O[C@@H]5C=CCOC(=O)[C@@H]5[C@H]3C(=O)N(C(CO)C(C)C)[C@@H]4C2=O)cc1 (stereo not given in full),-0.0952,-0.239,-0.202,-0.133 (inactive),-0.608,-0.142,-1.01,-0.586,0.0041,0.761,-0.825,-0.496,-0.827,-0.647,-0.752,-0.129,-0.0626,-0.481,-0.257,-0.274
